Assay results taken from PubChem BioAssay AID1053144 (Broad Institute, 2014).
In all, about 3,400 compounds went through this assay and about 160 (4.7%) were called active. These entries were drawn from the full list. Potency and affinity values are given separately. Values without a mark were called inactive.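 Rule for the calls: active = fitted curve reaches 30% activation at a concentration no higher than the top valid tested dose, luminescence rising; inconclusive = no clear call, values can overlap the other calls; inactive = signal moving opposite to the expected increase, plus the rest.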

Assay: TCF/LEF reporter activation in neural progenitors – cell-based, iPS-derived NPC, luciferase, Wnt3a, cherry-pick, dose response (AID 1053144);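 note: Wnt3a stimulus is conditioned medium from Wnt3a-transfected mouse L cells at 5% in well; 0% = neutral control wells and 100% = CHIR-99021 positive control wells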
Settings: Wnt3a EC25, 24 h; series mostly up to 26 µM; activation: at the top concentration
With `CCCOc1ccc(-c2csc3nc[nH]c(=O)c23)cc1` the “activation” value was 4.45%.
With `COc1ccc2[nH]c(-c3ccccc3)cc2c1` the “activation” value was 6.06%.
For `COc1ccc2cc(CCNC(=O)c3cccs3)c(=O)[nH]c2c1`, the “activation” value was 9.16%.
For `Cc1ccc(CONC(=O)c2ccc(C)cc2)cc1`, the “activation” value was 8.43%.
In the case of `Nc1ccc(N=Nc2ccccc2)c(N)n1`, the “activation” value is reported as 12.5%.
In the case of `COc1ccc(N=Nc2ccc(N)nc2N)cc1`, the “activation” value is reported as 12.9%.
For `CCOC(=O)C1(Cc2ccccc2)CCCN(C(=O)COc2ccccc2OC)C1` (stereo not given), the “activation” value was 9.49%.
With `Cn1c(SCC(=O)c2ccccc2)nnc1-c1ccccn1` the “activation” value was 11.4%.
With `Cn1c(SCc2ccccc2F)nnc1-c1ccccn1` the “activation” value was 13.6%.
For `Cc1ccc(NC(=O)C(=O)NCCCN2CCCC2=O)cc1`, the “activation” value was 6.01%.
For `COc1ccc2oc(=O)c(-c3nc4ccccc4o3)cc2c1`, the “activation” value was 16.9%.
For `COc1cccc2cc(-c3nc4ccccc4o3)c(=O)oc12`, the “activation” value was 6.12%.
For `N/C(=N\OC(=O)c1cccs1)c1ccc(Cl)cc1`, the “activation” value was 10.6%.
For `O=C(Nc1ccccc1)Nc1nnc(-c2ccccc2)s1`, the “activation” value was 8.64%.
For `COc1ccc(C(C(=O)NC2CCCC2)n2c(C3CCN(C(C)=O)CC3)nc3ccccc32)cc1` (stereo not given), the “activation” value was 16.6%.
In the case of `c1ccc2c(c1)Cc1cc3ccccc3nc1-2`, the “activation” value is reported as 15.7%.
With `O=C(O)c1ccc2c(c1)C(=O)N(c1ccc(C(=O)OCC(=O)c3ccccc3)cc1)C2=O` the “activation” value was 7.5%.
For `O=C(/C=C/c1ccc(N2CCOCC2)cc1)c1ccccc1`, the “activation” value was 5.79%.
In the case of `CCC(C)C(=O)Nc1nc2ccc(OC)cc2s1` (stereo not given), the “activation” value is reported as 11.1%.
For `CC(=O)Nc1nonc1NC(=O)c1ccc(C(C)(C)C)cc1`, the “activation” value was 6.59%.
In the case of `CCCCn1c(CN2CCN(C(=O)OCC)CC2)nc2c1c(=O)n(C)c(=O)n2C`, the “activation” value is reported as 1.14%.
With `Fc1ccccc1-c1nc(-c2ccccc2)no1` the “activation” value was 4.1%.
With `Cc1ccc(-c2noc(-c3ccccc3F)n2)cc1` the “activation” value was 7.61%.
In the case of `Cc1ccc(OCc2cc(C(=O)NCC(C)(C)N3CCOCC3)no2)cc1C`, the “activation” value is reported as 13.3%.
For `NC(=O)CSc1nnc(NC(=O)c2ccc3ccccc3c2)s1`, the “activation” value was 8.39%.
For `CC1CCN(C(=O)CSc2nc3ccccc3s2)CC1`, the “activation” value was 7.04%.
In the case of `CC1CCC2(CC1)NC(=O)N(CC(=O)Nc1sc3c(c1C(N)=O)CCC3)C2=O` (stereo not given), the “activation” value is reported as 5.23%.
For `NC(=O)c1c(NC(=O)c2ccccc2)sc2c1CCC2`, the “activation” value was 9.7%.
With `CN1CCN(c2ccc(NC(=O)c3ccc(-c4ccccc4F)o3)cc2)CC1` the “activation” value was 13.4%.
With `CCn1c(SCC(=O)c2ccccc2)nnc1-c1cnccn1` the “activation” value was 9.13%.
In the case of `Cn1c(SCC(=O)c2ccccc2)nnc1-c1ccc(O)cc1`, the “activation” value is reported as 13%.
In the case of `O=C(Nc1nnc(C2CCCCC2)s1)c1cccs1`, the “activation” value is reported as 4.29%.
With `Cc1ccnc(N/C=C/C(=O)c2ccc(Br)cc2)c1` the “activation” value was 3.27%.
In the case of `Nc1ccc(-c2nc3ccc([N+](=O)[O-])cc3[nH]2)cc1`, the “activation” value is reported as 18.3%.
With `Cc1nc2ccc(-c3nc4cc(N)ccc4o3)cc2[nH]1` the “activation” value was 3.55%.
With `CCCOc1ccc(C(=O)Nc2ccc3c(c2)OCO3)cc1` the “activation” value was 13.3%.
In the case of `CC1CCC(NC(=O)c2cccn2C)CC1` (stereo not given), the “activation” value is reported as 2.89%.
For `C=C(C)CNC(=O)CCc1nnc(Cc2cccc(C(F)(F)F)c2)o1`, the “activation” value was 17%.
For `O=C(COc1ccc2c(c1)OCO2)Nc1ccccc1F`, the “activation” value was 8.94%.
With `O=C(NCC(c1ccco1)N1CCCC1)c1cc(=O)[nH]c2ccccc12` (stereo not given) the “activation” value was 0.695%.
In the case of `O=C(O)c1ccccc1SCc1cn2cc(Cl)ccc2n1`, the “activation” value is reported as 9.86%.
For `CCOC(=O)/C(=C/c1ccc(OC(=O)c2ccncc2)cc1)C(C)=O`, the “activation” value was 2.42%.
With `COc1ccc(NC(=O)c2ccc3c(c2)N(C)CCS3)cc1` the “activation” value was 8.32%.
In the case of `CN1CCSc2ccc(C(=O)Nc3ccc(Cl)cc3)cc21`, the “activation” value is reported as 12.8%.
With `Cc1ccc2c(c1)c1c(n2C)-c2[nH]ncc2CC1` the “activation” value was 8.88%.
In the case of `COC(=O)c1nn(-c2ccc(C)cc2)c2nnc(Cc3ccccc3)c(=O)n12`, the “activation” value is reported as 1.09%.
For `COC(=O)c1ccc(NC(=O)c2ccco2)cc1`, the “activation” value was 24.7%.
For `O=C(Nc1ccc(Cl)cc1)c1ccco1`, the “activation” value was 6.38%.
With `COc1ncccc1-c1nnn(-c2ccccc2)n1` the “activation” value was 8.3%.
With `CC(=O)NC(CC(=O)NNC(=O)COc1c(C)cccc1C)c1ccccc1` (stereo not given) the “activation” value was -0.753%.
In the case of `Cc1cc(NC(=O)c2ccccc2)ncc1NC(=O)c1ccco1`, the “activation” value is reported as 6.34%.
For `CSc1nccc(N/N=C/c2ccccc2)n1`, the “activation” value was 9.49%.
With `COc1ccc(C(=O)c2c[nH]c(C(=O)NCCCn3ccnc3)c2)cc1` the “activation” value was 2.91%.
In the case of `O=C(NCc1cccs1)c1cc(-c2ccc(O)cc2)on1`, the “activation” value is reported as 9.8%.
With `O=C(NC1CCCC1)c1cc(-c2ccc(Cl)cc2)on1` the “activation” value was 13.5%.
For `O=c1c2ccccc2oc2ccc(NCCCn3ccnc3)cc12`, the “activation” value was 0.761%.
In the case of `O=C(NC1CCCCC1)c1cc(-c2cccs2)on1`, the “activation” value is reported as 6.56%.
For `O=C(c1cc(-c2ccccc2)on1)N1CCCCCC1`, the “activation” value was 13.4%.
For `CC(C)(C)c1cccc(N/C(=C\C(=O)c2ccccc2)c2ccccc2)c1`, the “activation” value was -2.87%.
For `CC(=O)c1ccc(OCc2ccccc2)c(C)c1O`, the “activation” value was 6.75%.
For `O=C(Nc1nnc(-c2ccco2)s1)C1CC1`, the “activation” value was 4.36%.
With `COc1cccc(N=c2oc3ccccc3cc2-c2nc3ccccc3[nH]2)c1` the “activation” value was -4.17%.
In the case of `Cc1cc(C(=O)Nc2ccc(Br)cn2)sc1C`, the “activation” value is reported as 8.02%.
In the case of `O=C(Nc1ccc(Br)cn1)c1ccc(Cl)s1`, the “activation” value is reported as 2.47%.
With `CC(=O)c1cc(F)ccc1OCC(=O)Nc1ccc2c(c1)OCO2` the “activation” value was 8%.
In the case of `O=S(=O)(c1cccs1)N1CCCc2cccc(O)c21`, the “activation” value is reported as 8.4%.
With `COc1cccc(OCc2cc(C(=O)N3CCN(c4ccccc4OC)CC3)no2)c1` the “activation” value was 6.95%.
For `O=C(O)COn1c(-c2ccccc2)nc2ccc([N+](=O)[O-])cc21`, the “activation” value was 8.93%.
For `Cc1ccnc(SCc2cc(=O)c(OC(=O)c3ccc(Br)o3)co2)n1`, the “activation” value was 7.99%.
For `O=C(/C=C/c1cc2ccccc2o1)c1ccccc1O`, the “activation” value was 9.57%.
For `COc1ccc(/C=C/C(=O)c2cc3c(cc2N)OCO3)cc1`, the “activation” value was 6.99%.
In the case of `O=C(/C=C/c1ccccc1)NC(=O)c1ccccc1O`, the “activation” value is reported as 5.83%.
With `O=C(/C=C/c1ccc2c(c1)OCO2)c1ccc[nH]1` the “activation” value was 6.1%.
For `O=C(N/N=C/c1ccc(N2CCOCC2)cc1)c1cccs1`, the “activation” value was 8.99%.
With `CCc1sc(C(=O)N2CCc3ccccc32)cc1C` the “activation” value was 3.85%.
With `CC(C)[C@H](NC(=O)OCc1ccccc1)C(=O)OCC(=O)c1ccccc1` the “activation” value was 4.59%.
In the case of `COc1cc(/C=C/C(=O)N2C(=O)c3cccc(N)c3C2=O)cc(OC)c1OC`, the “activation” value is reported as -6.94%.
In the case of `Cc1ccc(NC(=O)c2ccccc2NC(=O)Cc2ccccc2)cc1`, the “activation” value is reported as 7.38%.
With `COc1ccc(NC(=O)c2cc3ccccc3cc2O)cc1` the “activation” value was 12.5%.
For `Cc1cnc(C(=O)Nc2ccc(C(C)C)cc2)cn1`, the “activation” value was 12.2%.
With `COc1cc2ccccc2cc1C(=O)Nc1ccc(O)cc1` the “activation” value was 8.68%.
With `Cc1cc(C)n(-c2nnc3c4ccccc4n(C)c3n2)n1` the “activation” value was 16.2%.
With `O=C(Nc1ccc2c(c1)OCO2)c1ccc(CO)cc1` the “activation” value was 6.96%.
In the case of `CCOC(=O)CSc1nc2ccccc2c(=O)n1NC(=O)c1ccccc1`, the “activation” value is reported as 15%.
For `c1cncc(CSc2ccc(-c3ccc4c(c3)OCO4)nn2)c1`, the “activation” value was 7.68%.
